Measured values reported in the supplement of paper PMC13380429.

Test system: Vero E6 infected with SARS-CoV-2
Experiment: inhibition of SARS-CoV-2 cytopathic effect; higher = more antiviral protection, active = above 15
Conditions: 48 h

Measured: inhibition of SARS-CoV-2 cytopathic effect

NC(=O)[C@@H](CCC(F)(F)F)N(Cc1ccc(-c2ncon2)cc1F)S(=O)(=O)c1ccc(Cl)cc1 [avagacestat]
inactive: 1 nM 0.74% | 8.33 nM -2.98% | 100 nM -5.03% | 833.33 nM -4.21% | 10000 nM -6.12%

NC[C@H]1O[C@H](O[C@H]2[C@H](O)[C@@H](O[C@H]3O[C@H](CO)[C@@H](O)[C@H](N)[C@H]3O)[C@H](N)C[C@@H]2N)[C@H](O)[C@@H](O)[C@@H]1O [kanamycin]
inactive: 1 nM 1.47% | 8.33 nM 2.23% | 100 nM 2.41% | 833.33 nM 3.53% | 10000 nM -0.06%

CSc1ccc2c(c1)N(CCC1CCCCN1C)c1ccccc1S2 (stereo not given) [thioridazine]
active: 10000 nM 41.9%
inactive: 1 nM 1.41% | 8.33 nM 3.38% | 100 nM -2.55% | 833.33 nM 1.05%

CCn1cnc2c(Nc3cccc(Cl)c3)nc(N[C@@H]3CCCC[C@@H]3N)nc21
inactive: 1 nM -1.22% | 8.33 nM 0.37% | 100 nM 2.67% | 833.33 nM 3.13% | 10000 nM -29.1%

CCC1(c2ccccc2)C(=O)NCNC1=O [primidone]
inactive: 1 nM 0.5% | 8.33 nM -0.36% | 100 nM -1.1% | 833.33 nM 0.53% | 10000 nM 1.81%

CCCCCCCCCCCC1=C(O)C(=O)C=C(O)C1=O [embelin]
inactive: 1 nM 0.27% | 8.33 nM -0.22% | 100 nM -1.48% | 833.33 nM -2.76% | 10000 nM -6.88%

O=C1CC[C@@](c2ccccc2)(C2CCN(Cc3ccc(I)cc3)CC2)C(=O)N1 [iododexetimide]
inactive: 1 nM 1.14% | 8.33 nM -0.02% | 100 nM -0.5% | 833.33 nM -1.35% | 10000 nM -6.84%

CCN(CC)C(=O)/C(C#N)=C/c1cc(O)c(O)c([N+](=O)[O-])c1 [entacapone]
inactive: 1 nM -0.37% | 8.33 nM -1.7% | 100 nM -1.61% | 833.33 nM -2.41% | 10000 nM -0.4%

C[C@]12CCC(=O)C[C@@H]1CC[C@@H]1[C@@H]2CC[C@]2(C)C=CC[C@@H]12 [androstenone]
inactive: 1 nM -0.13% | 8.33 nM -0.62% | 100 nM -1.17% | 833.33 nM 0.87% | 10000 nM -0.03%

Cc1cc(F)c(Nc2ncnc3cc(OCc4ccccc4)ccc23)cc1O
inactive: 1 nM -3.67% | 8.33 nM -0.24% | 100 nM -1.17% | 833.33 nM -2.03% | 10000 nM -1.32%

COC(=O)C1=C(C)NC(C)=C(C(=O)OC)C1c1ccccc1[N+](=O)[O-] [nifedipine]
inactive: 1 nM -0.99% | 8.33 nM 0.14% | 100 nM -0.27% | 833.33 nM 3.23% | 10000 nM 4.43%

NC(=O)C(c1ccccc1)(c1ccccc1)[C@@H]1CCN(CCc2ccc3c(c2)CCO3)C1 [darifenacin]
inactive: 1 nM -1.18% | 8.33 nM 0.61% | 100 nM 2.83% | 833.33 nM 0.42% | 10000 nM -5.65%

CC(=O)OCC(=O)[C@@]12OC3(CCCC3)O[C@@H]1C[C@H]1[C@@H]3CCC4=CC(=O)C=C[C@]4(C)[C@@]3(F)[C@@H](O)C[C@@]12C [amcinonide]
inactive: 1 nM -1.51% | 8.33 nM -0.7% | 100 nM -1.46% | 833.33 nM -0.87% | 10000 nM -3.21%

C=CC[N@@+]12CC[C@@]34c5ccccc5N5/C=C6/[C@H]7C[C@H]8[C@@]9(CC[N@@+]8(CC=C)C/C7=C/CO)c7ccccc7N(/C=C(/[C@@H](C[C@@H]31)/C(=C\CO)C2)[C@H]54)[C@@H]69 [alcuronium]
inactive: 1 nM 1.2% | 8.33 nM -0.77% | 100 nM -0.24% | 833.33 nM -0.81% | 10000 nM 4.13%

COc1cccc(Nc2c(C(N)=O)cnc3c(C)cc(S(=O)(=O)c4cccc(C(=O)N(C)C)c4)cc23)c1
inactive: 1 nM 1.19% | 8.33 nM 3.12% | 100 nM 0.15% | 833.33 nM 3.01% | 10000 nM 0.48%

O=C(CN1CCNCC1)NC1CCCCC1 [esaprazole]
inactive: 1 nM -1.96% | 8.33 nM -1.47% | 100 nM -0.45% | 833.33 nM -0.95% | 10000 nM -1.46%

CCc1cc(/C(C)=N/OCc2ccc(C3CCCCC3)c(C(F)(F)F)c2)ccc1CN1CC(C(=O)O)C1 [siponimod]
inactive: 1 nM -0.21% | 8.33 nM -1.67% | 100 nM -0.01% | 833.33 nM -0.18% | 10000 nM 1.37%
